Records with an inconclusive call do not appear. Entries that show only a call come without a potency. Active and inactive are the calls of the source. Calls follow the shape of the dose curve; as a rule, active = well fitted cell-killing curve with a large enough effect in the repeat runs (not every such curve was filed as active); inconclusive = weak or mixed curves, or effect the other way; inactive = no such curve, though single readings can be large or run the other way.

The source of these data is PubChem BioAssay (Tox21).
Potency is read from the fitted curve at half-maximal effect.

A short description of the experiment: qHTS assay to identify small molecule antagonists of the estrogen related receptor signaling pathway with the pleiotropic PPARgamma coactivator (PGC) from Tox21 10K library - cell viability counter screen (AID 1224840). Also: nearly all actives have a fitted effect of over 40% in size. Conditions: PGC/ERR reporter cells viability, CellTiter-Fluor, 17.5 h; series mostly up to 92.4 µM. An excerpt:
National Center for Advancing Translational Sciences [NCATS]
NIH Chemical Genomics Center [NCGC]
U.S. Environmental Protection Agency [EPA]
National Institutes of Environmental Health Sciences [NIEHS]
National Toxicology Program [NTP]
U.S. Food and Drug Administration [FDA]
Estrogen related receptors (ERRs), the first orphan nuclear receptors discovered, play an important role in the control of cellular energy metabolism. ERRs are required for high-energy production in response to the environmental challenges. The pleiotropic PPARgamma coactivator (PGC) is a major partner of ERR and a key regulator in energy homeostasis. Together they have been implicated in the etiology of metabolic disorders such as Type 2 diabetes and metabolic syndrome. ERR-alpha was also identified as an adverse marker for breast cancer progression; ERR-alpha-positive tumors have a poor prognosis. To screen and to identify environmental compounds that perturb the ERR and PGC/ERR signaling pathways could provide valuable information for potential therapeutic or preventive measures in the treatment of metabolic disease. To differentiate true PGC/ERR antagonists or agonist from cytotoxic substances, the assay is multiplexed with cell viability assay.
Tox21 Assay Protocol Summary:
The PGC/ERR cells were dispensed at 2,000 cells/5 ul/well in 1536-well white plates using a Multidrop dispenser. After the assay plates were incubated at a 37 C/5% CO2 incubator for 6 hours, 23 nL of compounds dissolved in DMSO, positive and negative controls or DMSO only was transferred to the assay plate by a pin tool. The plates were incubated at 37 C for 17.5 hours. 1 ul/well of CellTiter-Fluor reagent was added into the assay plates using a Flying Reagent Dispenser. After 30-minute incubation at 37 C/5% CO2, the fluorescence intensity in the plates was measured using a ViewLux plate reader.
In general terms: Quantitative high-throughput screening tests each substance at several concentrations.
With `C[Si](C)O[Si](C)C`, the Potency entry was “inactive”.

As to `Clc1ccc(C(c2ccccc2Cl)C(Cl)Cl)cc1` (stereo not given), the Potency result is “inactive”. In the case of `O=S(O)O`, the viability change, negative = cytotoxic was -6.77% [at 19 µM] (inactive). `Cc1cn[nH]c1`: the Potency result is “inactive”. In the case of `Cc1cc(Nc2ccc(O)cc2)ccc1N`, the Potency is 24.2 µM (active). On the same count and under the same terms, the value for `CS(C)(=O)=O` was “inactive”; that for `CCCC(=O)OCC(COC(=O)CCC)OC(=O)CCC` was “inactive”; that for `CCCCCCCC(C)=O` was “inactive”. Still for that read-out and setting: the entry for `Clc1nc2ccccc2s1` is “inactive”; for `CC(C)=CCCC(C)CCOC(=O)C(C)C` (stereo not given) it is “inactive”. On the same count and under the same terms, the entry for `CC(=O)C=O` is “inactive”. With `COC(=O)[C@]1(C)CCC[C@@]2(C)[C@H]1CC=C1C=C(C(C)C)CC[C@@H]12`, the Potency result is “inactive”. Same read-out and setting: the figure for `C=CC(=O)OCCOCC(CC)(COCCOC(=O)C=C)COCCOC(=O)C=C` is 16 µM (active); for `C=CC(=O)OCCN(CC)CC` it is “inactive”; for `c1ccc(Nc2cccc3ccccc23)cc1` it is “inactive”.

`CCCCCCCC(OC)OC`: the Potency result is “inactive”. Turning to `O=C1OC(OC(=O)c2cccnc2Nc2cccc(C(F)(F)F)c2)c2ccccc21` (stereo not given), the Potency result is “inactive”.

With `CC(=O)Oc1ccc(C2(c3ccc(OC(C)=O)cc3)Oc3ccccc3NC2=O)cc1`, the Potency result is “inactive”. In the case of `O=C(Nc1ccc(Cl)c(Cl)c1)c1cc(Cl)cc(Cl)c1O`, the Potency is 4.33 µM (active).

In the case of `CCCCCCOc1ccc(O)cc1`, the Potency result is “inactive”. Same read-out and setting: the entry for `CC(=O)Nc1ccc(O)cc1` is “inactive”; for `C/C=C/C(=O)Oc1c(CCCCCC(C)C)cc([N+](=O)[O-])cc1[N+](=O)[O-]` it is 27.3 µM (active). Still for that read-out and setting: the entry for `C=CCCCCCCC=C` is “inactive”; for `CC1(C)COCN1` it is “inactive”; for `CN(C)CCOC(c1ccccc1)c1ccccc1` (tested in a mixture with another compound) it is “inactive”.

Turning to `COc1ccccc1C=O`, the Potency entry is “inactive”. The same measure, in the same setting: the entry for `CCCCN(C)C` is “inactive”; for `CC[N+](CC)(CC)Cc1ccccc1` it is “inactive”. Still for that read-out and setting: the value for `CCN(CC)CCOC(=O)C1(C2CCCCC2)CCCCC1` was “inactive”.

In the case of `N[C@@H](CSSC[C@H](N)C(=O)O)C(=O)O`, the viability change, negative = cytotoxic is 6.11% [at 0.349 µM] (inactive). Consider `c1cc(OCC2CO2)cc(OCC2CO2)c1` (stereo not given), for which the Potency was 68 µM (active). On to `CC(C)(c1cc(Br)c(OCCO)c(Br)c1)c1cc(Br)c(OCCO)c(Br)c1`, for which the Potency is 42.3 µM (active). Consider `OCCCCl`, for which the Potency result was “inactive”. Still for that read-out and setting: the entry for `Brc1ccccc1-c1ccccc1` is “inactive”; for `O=C1Nc2ccc(Cl)cc2[C@@](C#CC2CC2)(C(F)(F)F)O1` it is “inactive”; for `CC(C)c1ccc(O)c(C(C)C)c1` it is “inactive”.

As for `CC(C)=CC1CC(C)CCO1` (stereo not given), the Potency entry is “inactive”.

In the case of `O=S(=O)(O)c1cc(S(=O)(=O)O)c2ccc3c(S(=O)(=O)O)cc(S(=O)(=O)O)c4ccc1c2c43`, the viability change, negative = cytotoxic was 1.08% [at 19 µM] (inactive).

Regarding `CNC(=S)NN`, the Potency was 13.7 µM (active). Same read-out and setting: the figure for `O=C1C=CC(=O)N1c1ccccc1` is 30.6 µM (active).
